Screens from PubChem.
CHX counter: counter-screen hit for Shiga toxin inhibitors, cycloheximide; 300,000 compounds, 12% hits; max response, %; cell reporter, cycloheximide protein synthesis inhibition counterscreen; AID 2314; in the data active = max response mostly above about 13%, no sharp cut-off; inactive = mostly below about 14%; also: read at 38.3 µM for the half of the compounds with a filed dose
Sm TGR block: blocks Schistosoma mansoni thioredoxin glutathione reductase; AID 485364; Potency, µM (titrated, usually from 114 µM), hits mostly inhibitors; purified TGR, DTNB reduction, TNB absorbance 405 nm; Q962Y6; 360,000 compounds, 3% hits; active = well fitted inhibition curve with a large enough effect; inconclusive = small, poorly fitted or top-dose-only effect; inactive = no such curve, though single readings can be large or run the other way; also: nearly all actives have a fitted effect of over 60% in size
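Kinetic colorimetric format: TGR-catalysed, NADPH-driven DTNB reduction monitored via TNB absorbance. Enzyme dispensed at 20 nM; compound exposure 15 min at room temperature before reaction start.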
Shiga toxin inh: inhibitors of Shiga toxin in Vero cells | Vero cells, Shiga toxin protein synthesis inhibition reporter | inhibition, % at 38.7 µM | 290,000 compounds, 9.2% hits | AID 2315; in the data active = inhibition mostly above about 28%, no sharp cut-off; inactive = mostly below about 43%
FMDV antiviral: foot and mouth disease virus antiviral activity; FMDV antiviral cell-based qHTS; Potency, µM (top dose mostly 57.9 µM), usual class: inhibitors; 410,000 compounds, 1.2% hits; calls by dose curve; tested in HEK293T cells; also: read-out not given here; nearly all actives have a fitted effect of over 45% in size
Large screens that a line does not name were inactive. Most compounds without a hit are left out; they make up all but 12% or so of the library.

CCC(=O)Oc1ccc2c(c1)O/C(=C\c1ccco1)C2=O	CHX counter 16.3, Sm TGR block 11.2µM, Shiga toxin inh 43.5
CCOC(=O)c1ccccc1NC(=O)Cn1nnc2sc3c(c2c1=O)CCCC3	none (no result: CHX counter, Shiga toxin inh)
CCCCOc1ccc(-c2ncc(N)cn2)cc1	CHX counter 53, Shiga toxin inh 114
Cc1ccnc(NC(=S)NC(=O)/C=C/c2ccco2)c1	CHX counter 70.2, Sm TGR block 25.1µM, Shiga toxin inh 137.6
CCc1nn(CC(=O)NCCC(C)C)c(=O)c2cc3occc3n12	none (no result: CHX counter, Shiga toxin inh)
Cc1ccc2c(c1)-c1nc(-c3ccc(Cl)cc3)cc(-c3coc4ccccc4c3=O)c1CO2	none (no result: CHX counter, Shiga toxin inh)
Cc1ccccc1OC(C)C(=O)Nc1ccc2c(c1)OCO2 (stereo not given)	none
O=C(CN1C(=O)COc2ccc(S(=O)(=O)N3CCCC3)cc21)N1CCN(c2ccc(F)cc2)CC1	none (no result: CHX counter, Shiga toxin inh)
O=C(CN1C(=O)S/C(=C\C=C\c2ccccc2)C1=O)Nc1ccc(C(=O)O)cc1	none
CCOCC(=O)Nc1nc2ccccc2s1	CHX counter 48, Sm TGR block 35µM, Shiga toxin inh 125
NC(=O)C(=O)NN=C1C2CC3CC(C2)CC1C3	CHX counter 8.0
O=C(NCCCN1CCCC1=O)c1ccc(OCc2ccccc2)cc1	CHX counter 28.0
COCCn1c(=O)cnc2cnc(OCc3ccccc3)nc21	none (no result: CHX counter, Sm TGR block, Shiga toxin inh)
Cc1ccc(-n2nnc(-c3cccnc3)n2)cc1	none (no result: CHX counter, Sm TGR block, Shiga toxin inh)
Cc1cccc(N(C)S(=O)(=O)c2cc3[nH]c(=O)c(=O)[nH]c3cc2C)c1	none (no result: CHX counter, Shiga toxin inh)
CC(Oc1ccc(Cl)cc1Cl)C(=O)OCn1nnc2ccccc2c1=O (stereo not given)	none
Cc1ccc(/C=C2\SC(=S)N(C3CCS(=O)(=O)C3)C2=O)o1 (stereo not given)	Sm TGR block inconclusive, FMDV antiviral inconclusive
CCOc1ccccc1/C=N/n1c(C)nc2ccccc2c1=O	FMDV antiviral inconclusive
Cc1ccc(C(=O)Nc2ccc3c(c2)OCO3)cc1Cl	CHX counter 51, Shiga toxin inh 168 (no result: FMDV antiviral)
COc1ccc(O)c(/C=N/N2CCOCC2)c1	CHX counter 41, Shiga toxin inh 99
COc1ccc(/C(N)=N/OC(=O)c2cccs2)cc1	CHX counter 41, Shiga toxin inh 57
O=C(Nc1ccc2c(c1)OCO2)C1CCCN(S(=O)(=O)c2cccs2)C1 (stereo not given)	FMDV antiviral inconclusive
CC(C)=CC(=O)O[C@H]1[C@@H]2[C@H](C)C(=O)O[C@@H]2C[C@@H](C)[C@@H]2[C@@H](O)CC(=O)[C@]21C	FMDV antiviral inconclusive
O=C(OCC(=O)N1CCOCC1)c1ccc2c(c1)OCCO2	none
COC(=O)N/N=C(C)/C=C/c1ccccc1	none (no result: CHX counter, Sm TGR block, Shiga toxin inh)
Cn1c(-c2ccc3ccccc3n2)[n+](C)c2ccccc21	CHX counter 53, Shiga toxin inh 72
COc1ccccc1Oc1coc2cc(OC(=O)N3CCOCC3)ccc2c1=O	none
CC(=O)c1cccc(NC(=O)c2cc(-c3ccc4c(c3)OCCO4)on2)c1	none (no result: CHX counter, Shiga toxin inh)
Cc1ccc2oc(=O)c3cnn(CC(=O)N4CCN(c5ccccc5F)CC4)c3c2c1	none (no result: CHX counter, Shiga toxin inh)
Cc1nnc2c(N3CCN(c4ccc(F)cc4)CC3)nc3ccc(C(=O)c4ccccc4)cc3n12	none (no result: CHX counter, Shiga toxin inh)
COCCN=c1scc(-c2cccs2)n1/N=C(\C)c1ccco1	CHX counter 83, Sm TGR block inconclusive, Shiga toxin inh 124
Cc1ccccc1OCc1nnc(SCC(=O)Nc2ccc3nc(SCC(=O)NC(C)(C)C)sc3c2)n1C	FMDV antiviral 35µM
Cc1ccc(Sc2ccc(NC(=O)CCl)cc2)cc1C	CHX counter 11.3, Sm TGR block inconclusive, Shiga toxin inh 18.4, FMDV antiviral 28.2µM
CSc1cccc(NC(=O)c2[nH]c(C)c(C(C)=O)c2C)c1	CHX counter 43.9, Shiga toxin inh 93.5
O=C(N=Nc1c(O)[nH]c2ccccc12)c1cc(NS(=O)(=O)c2cccs2)cc(NS(=O)(=O)c2cccs2)c1	none
Cc1cc(Cl)ccc1NC(=O)c1ccc2c(c1)OCO2	CHX counter 26, Shiga toxin inh 77
Cc1ccc(SCc2cn3cccnc3n2)cc1	CHX counter 41, Shiga toxin inh 57
COc1ccc(CC(=O)OCC(=O)N2CCCc3ccccc32)cc1	none (no result: CHX counter, Shiga toxin inh)
COc1ccc(/C=N/NC(=O)c2cccnc2)cc1	CHX counter 31.5, Shiga toxin inh 121.0
Cc1cccc(Sc2c([N+](=O)[O-])ncn2C)c1	Sm TGR block inconclusive, FMDV antiviral inconclusive
Cc1ccc(S(=O)(=O)c2cn(CC(=O)Nc3ccccc3C)c3cc4c(cc3c2=O)OCO4)cc1	none (no result: CHX counter, Shiga toxin inh)
CCc1cccc(NC(=O)CSc2ncc3c(n2)-c2ccccc2N(Cc2ccccc2C)S3(=O)=O)c1	none (no result: CHX counter, Shiga toxin inh)
CCCCN1C(=O)c2ccc(C(=O)NCc3ccco3)cc2C1=O	none
CN(C)c1ccnc(Oc2ccc(Cl)cc2)c1C#N	CHX counter 69.1, Shiga toxin inh 126.7 (no result: FMDV antiviral)
COc1ccc(Sc2cnn(-c3ccccc3)c(=O)c2Cl)cc1	FMDV antiviral inconclusive
O=C(Nc1cccnc1)Nc1ccccn1	none
CNC(=S)N=Nc1c(O)[nH]c2ccccc12	Shiga toxin inh 17
COc1ccc(-c2nnc(C3CCN(C(=O)c4ccccc4F)CC3)o2)cc1	FMDV antiviral inconclusive (no result: CHX counter, Shiga toxin inh)
CC(C)n1nc(C(=O)Nc2cccc(S(=O)(=O)NCc3ccco3)c2)c2ccccc2c1=O	CHX counter 17
N/C(=N\OC(=O)c1ccco1)c1cccc([N+](=O)[O-])c1	CHX counter 48.2, Shiga toxin inh 121.0
Brc1ccccc1-c1nc(-c2ccccc2)no1	CHX counter 55, Shiga toxin inh 79 (no result: FMDV antiviral)
O=C(Nc1ccc(S(=O)(=O)NCc2ccco2)cc1)c1cccc(F)c1	Sm TGR block inconclusive, Shiga toxin inh 37
CCc1cc(=O)oc2cc(OCc3ccc(C(=O)O)o3)ccc12	CHX counter 15, Sm TGR block inconclusive
Cc1ccc(Cl)cc1N1CCN(C(=O)Cn2c(-c3cccs3)cc3cc(F)ccc32)CC1	none (no result: CHX counter, Shiga toxin inh)
Cc1ccc(Cn2ncc3c(N4CCN(CC#N)CC4)ncnc32)cc1	FMDV antiviral 31.6µM
CCOc1cc(/C=C(\C#N)C(=O)Nc2cccc(C(=O)O)c2)ccc1OCc1ccccc1Cl	FMDV antiviral inconclusive
Cc1nc(CS(=O)(=O)c2ccccc2)cc(Sc2ccc(Cl)cc2Cl)n1	CHX counter 17, Shiga toxin inh 68
CCN(CC)CCNC(=O)C1CCN(C(=O)c2cnn(-c3ccccc3)c2-n2cccc2)CC1	none (no result: CHX counter, Shiga toxin inh)
CCOc1ccc(-c2cc(C(=O)N3CCN(C)CC3)c3ccccc3n2)cc1	CHX counter 38, Shiga toxin inh 50
CCOC(=O)c1cccc(NC(=O)C2=C(C)C(=O)OC23CCCCC3)c1	none (no result: CHX counter, Shiga toxin inh)
O=C(COC(=O)c1cnc(Cl)c(Cl)c1)c1ccc(F)cc1	none (no result: CHX counter, Sm TGR block, Shiga toxin inh)
Cc1cc(OCc2cn3cccnc3n2)ccc1Cl	CHX counter 71, Shiga toxin inh 65
Cc1oc(-c2cc(F)ccc2F)nc1CN1CCN(c2ncnc3ccccc23)CC1	CHX counter 24.6, FMDV antiviral 15.8µM
Cc1cc(C)cc(NC(=O)CN2C(=O)c3ccccc3Sc3ncccc32)c1	none (no result: CHX counter, Shiga toxin inh)
c1ccc2[nH]c(NCCCc3cnc[nH]3)nc2c1	none (no result: Sm TGR block)
Cc1ccccc1OCCNC(=O)c1ccc2ccccc2n1	CHX counter 71, Shiga toxin inh 93
CCOc1ccc2nc(SCC3CC3(Cl)Cl)[nH]c2c1 (stereo not given)	CHX counter 55, Shiga toxin inh 114
CCOC(=O)[C@]12Cc3cc(C)ccc3[C@H]1N(CCC(=O)OC)C(=O)c1cc(OC)ccc12	FMDV antiviral 31.6µM (no result: CHX counter, Sm TGR block, Shiga toxin inh)
Cc1ccc(CSc2nc3ccc(NC(=O)COc4ccccc4)cc3s2)cc1	none (no result: CHX counter, Shiga toxin inh)
COc1cccc(-n2nc(C#N)c(Cl)cc2=O)c1	Sm TGR block 2.5µM, FMDV antiviral 11µM
